Measured values published in ChEMBL document CHEMBL3988442, “University of Dundee, Small-Polar-MMV Screening Library” (2021).
Hit rate of the full screen: of about 38,000 compounds, about 1,200 (3.2%) showed an effect of 50% or more. The median lay at about -58%. For the sample, strong results were picked, then their nearest neighbours and some compounds at random.

test system: Plasmodium falciparum; test: Calibr Malaria Delayed Death Assay SOP; assay type: functional, organism-based; set-up: scale not given: in the data most compounds retested in dose-response had high values; conditions: concentration 4.99e-06 (unit not given; other assays of the set use mol/L)

Compared with `COc1ccccc1C1(C(=O)NCCN2CCOCC2)CCOCC1`, `Cc1ccccc1C1(C(=O)NCCN2CCCC2)CCOCC1` is higher in “Percent Effect” value: -173.3% for the first, -7.598% for the second.

First: Cc1ccc(CNCC2Cn3nncc3CO2)s1 (centres undefined)
Second: Cc1ccc(CCN[C@@H]2c3ccccc3C3(CCNCC3)[C@H]2O)s1
The “Percent Effect” value of the first is lower: -76.38% for the first, 87.27% for the second.

First: CN(Cc1cncnc1)[C@H]1CN(C(=O)c2ccc[nH]2)[C@@H]2CCCO[C@@H]21
Second: Fc1ccccc1OCCN1CCCCC1Cn1cncn1 (centres undefined)
The “Percent Effect” value of the first is higher: -58.36% for the first, -107.8% for the second.

Going from `CC(c1ccc(F)cc1F)N1CCN(CCC(=O)O)CC1.Cl` (centres undefined) to `CC(c1ccc(F)cc1F)N1CCN(CCC(=O)NC(N)=O)CC1` (centres undefined), the “Percent Effect” value rises from -12.88% to 63.51%.

Going from `CC(c1ccc(F)cc1F)N1CCN(CCN2CCCC2=O)CC1` (centres undefined) to `COC(=O)c1cc(C)nc(N2CCN(Cc3ccn(C(C)C)c3)CC2)n1`, the “Percent Effect” value rises from -15.63% to -8.689%.

First: O=C(O)C(F)(F)F.O=C(O)C(F)(F)F.c1nc(CNC2CCOCC2)c2n1CCCN(CC1CC1)C2
Second: CCC(=O)N1CC[C@H]2[C@H](C[C@@H](CN3CCCC3)N2c2nccs2)C1.O=C(O)C(F)(F)F.O=C(O)C(F)(F)F
The “Percent Effect” value of the first is lower: -115.6% for the first, -82.37% for the second.

Going from `COCCN(C)[C@@H]1c2ccccc2C2(CCNCC2)[C@H]1O` to `COc1ccccc1CCN[C@@H]1c2ccccc2C2(CCNCC2)[C@H]1O`, the “Percent Effect” value rises from -111.9% to 81.73%.

Compared with `O[C@H]1[C@H](NCCc2ccccn2)c2ccccc2C12CCNCC2`, `O[C@H]1[C@H](NCCSc2ccccn2)c2ccccc2C12CCNCC2` is higher in “Percent Effect” value: -35.06% for the first, 23.57% for the second.

Going from `O[C@H]1[C@H](NCCc2cnccn2)c2ccccc2C12CCNCC2` to `CN1CCC2(CC1)CN(C(=O)c1cccnc1)c1ccc(Cl)cc12`, the “Percent Effect” value rises from -10.61% to 55.37%.

Going from `Cc1ccc(-n2ncc3c2CCCC3N)cc1C` (centres undefined) to `Cc1ccc(C)c(-n2ncc(C(=O)NCC3COC(C)(C)O3)c2N)c1` (centres undefined), the “Percent Effect” value falls from 5.746% to -97.45%.

First: COCCN(Cc1cccnc1)S(=O)(=O)c1ccc(F)cc1C
Second: O=C(Cc1n[nH]c(-c2cncc(Br)c2)n1)NCc1cccnc1
The “Percent Effect” value of the first is lower: -88.98% for the first, -11.15% for the second.

Going from `Cc1cccc(C2CCCN2S(=O)(=O)N(C)C)n1` (centres undefined) to `Cc1cccc(NC(=O)[C@@H]2CCCN2Cc2nc(C)c(C)o2)n1`, the “Percent Effect” value rises from -47.51% to -28.43%.

Compared with `C=C(C)CSc1nnc(CCNC(=O)OC(C)(C)C)o1`, `CC(C)CCNC(=O)NC(C)c1nncn1C` (centres undefined) is lower in “Percent Effect” value: -85.15% for the first, -95.25% for the second.

Going from `O=S1(=O)N=C(CSCc2ccccc2)Nc2ccccc21` to `Cc1cccc(NC(=O)CN2C(=O)CC(C)(C)c3ccccc32)n1`, the “Percent Effect” value rises from -68.12% to -54.59%.

Going from `COc1cc(S(=O)(=O)N2CCc3cc(Br)ccc32)cc(C(=O)O)c1OC` to `O=S(=O)(NC1=NCN(CCc2cccs2)CN1)c1ccc(Br)cc1`, the “Percent Effect” value rises from -66.42% to -31.17%.

First: CC(=O)c1cccc(S(=O)(=O)NCCNC(=O)c2snnc2C)c1
Second: CC(C)C(=O)Nc1ccc2c(c1)ncn2CC(=O)NCCN(C)C
The “Percent Effect” value of the first is higher: -10.04% for the first, -104.6% for the second.

Going from `Cc1csc(CN2CC[C@H]3O[C@H](C(=O)Nc4cccnc4)CC[C@H]32)n1.O=C(O)C(F)(F)F.O=C(O)C(F)(F)F` to `CCC(=O)N1CC[C@H]2[C@H](C[C@@H](Cn3cccn3)N2c2nccs2)C1.O=C(O)C(F)(F)F.O=C(O)C(F)(F)F`, the “Percent Effect” value rises from -21.13% to -17.69%.

Going from `CC(=O)N1[C@H](Cn2cncn2)C[C@@H]2CN(Cc3nccs3)CC[C@@H]21` to `CC(=O)N1[C@H](Cn2cncn2)C[C@@H]2CN(CC3CC3)CC[C@@H]21.O=C(O)C(F)(F)F`, the “Percent Effect” value rises from -179.2% to -11.44%.

Compared with `CC(=O)N1CC[C@H]2[C@H](C[C@@H](CN3CCCC3)N2c2nccs2)C1.O=C(O)C(F)(F)F.O=C(O)C(F)(F)F`, `CN1CC[C@H]2[C@H](C[C@@H](CN3CCCC3)N2c2nccs2)C1.O=C(O)C(F)(F)F.O=C(O)C(F)(F)F.O=C(O)C(F)(F)F` is higher in “Percent Effect” value: -53.97% for the first, 72.73% for the second.

Compared with `CN1[C@H](CN2CCCC2)C[C@@H]2CN(C(=O)Cc3cccs3)CC[C@@H]21.O=C(O)C(F)(F)F.O=C(O)C(F)(F)F`, `O=C(O)C(F)(F)F.O=C(O)C(F)(F)F.O=C(O)C(F)(F)F.c1cnn(C[C@@H]2C[C@@H]3CN(CC4CC4)CC[C@@H]3N2c2nccs2)c1` is higher in “Percent Effect” value: -31.64% for the first, 89.5% for the second.

Going from `Cl.Cl.c1csc(N2[C@H](Cn3cncn3)C[C@@H]3CNCC[C@@H]32)n1` to `CC(=O)N1CC[C@H]2[C@H](C[C@@H](Cn3cncn3)N2c2nccs2)C1.O=C(O)C(F)(F)F`, the “Percent Effect” value rises from -62.09% to -37.22%.

Going from `CC(C)N1CC[C@H]2[C@H](C[C@@H](Cn3cccn3)N2c2nccs2)C1.O=C(O)C(F)(F)F.O=C(O)C(F)(F)F.O=C(O)C(F)(F)F` to `CCN1CCC2(CC1)CC(NCc1cccc(C)n1)c1ccccc1O2.O=C(O)C(F)(F)F.O=C(O)C(F)(F)F.O=C(O)C(F)(F)F` (centres undefined), the “Percent Effect” value rises from 65% to 91.27%.

Compared with `CC1CCC(NC(=O)NCC(C)(C)CCS(C)(=O)=O)CC1` (centres undefined), `CCCC(=O)N1CCC(N2CC[C@@](O)(CCOC)[C@H](C)C2)CC1` is higher in “Percent Effect” value: -129.7% for the first, -32.76% for the second.

Going from `CCN(Cc1ccc(S(C)(=O)=O)cc1)Cc1nc(COC)no1` to `COc1ccc(C(NCc2cccc(O)c2)C2CC2)cc1` (centres undefined), the “Percent Effect” value rises from -129.1% to 83.32%.

First: O=c1cc(Cn2ccnc2)nc2n1CCCN(Cc1cccs1)C2
Second: O=C(c1cccs1)N1CCc2ncc(Cn3cncn3)n2CC1
The “Percent Effect” value of the first is higher: -55.92% for the first, -172.5% for the second.

First: O=C(NCCCO)c1cc(-c2cc[nH]n2)n2ccccc12.O=C(O)C(F)(F)F
Second: CC(C)Nc1ncnc2c1CCN(C(=O)c1ccccc1F)CC2.O=C(O)C(F)(F)F
The “Percent Effect” value of the first is higher: -31.15% for the first, -96.03% for the second.

First: COc1ccc(C(NCc2cccc(C#N)c2)C2CC2)cc1 (centres undefined)
Second: COc1ccc(C(NCc2cccc(C#N)c2)C(C)C)cc1 (centres undefined)
The “Percent Effect” value of the first is higher: 47.49% for the first, -12.81% for the second.

First: CCN1CCC2(CC1)CN(C(=O)c1cccnc1)c1ccc(Cl)cc12.O=C(O)C(F)(F)F.O=C(O)C(F)(F)F
Second: CC(=O)N1CCC2(CC1)CN(C(=O)c1cccnc1)c1ccc(F)cc12.O=C(O)C(F)(F)F
The “Percent Effect” value of the first is higher: 9.219% for the first, -38.16% for the second.

Going from `O=C(CN1CCC(c2nnc(C(F)(F)F)o2)CC1)Nc1cccc(Cl)c1` to `O=C(NCCc1cccc(Cl)c1)C1CCOCC1`, the “Percent Effect” value falls from -52.49% to -133.6%.

First: CCCS(=O)(=O)N1CCC2(CC1)CC(Nc1ncccn1)CO2 (centres undefined)
Second: Cc1cccc(COC2COC3(CCN(S(C)(=O)=O)CC3)C2)n1.O=C(O)C(F)(F)F (centres undefined)
The “Percent Effect” value of the first is lower: -70.84% for the first, -59.75% for the second.

Going from `CC(C)N(C)Cc1cnc2n1CCN(C(=O)Cc1ccccn1)C2.O=C(O)C(F)(F)F.O=C(O)C(F)(F)F` to `CC(C)N(C)Cc1cnc2n1CCN(CCc1ccccc1)C2.O=C(O)C(F)(F)F.O=C(O)C(F)(F)F`, the “Percent Effect” value rises from -6.542% to 0.4179%.

Compared with `O=C(NC1CC1)N1CCn2c(Cn3cccn3)cnc2C1.O=C(O)C(F)(F)F`, `CC(C)N(C)Cc1cnc2n1CCN(C(=O)c1cccs1)C2` is higher in “Percent Effect” value: -67.84% for the first, 60.68% for the second.

Compared with `Cc1noc(C2CCC3(CCN(C(=O)c4ccnnc4)CC3)O2)n1` (centres undefined), `CCCC(=O)N1CCC2(CC1)CC(NC(C)=O)c1ccccc1O2` (centres undefined) is lower in “Percent Effect” value: -55.26% for the first, -58.82% for the second.

Compared with `CCOc1ccc(C(C)Nc2ncnc3c2CCNC3)cc1OCC` (centres undefined), `CC(Nc1ncnc2c1CCNC2)c1ccc2c(c1)CCCC2` (centres undefined) is higher in “Percent Effect” value: 46.78% for the first, 70.15% for the second.

Going from `CC(C)Nc1ncnc2c1CCNCC2` to `CC(C)[C@H](NC(=O)Cn1nc2c(cc1=O)CCCC2)C(=O)O`, the “Percent Effect” value falls from -47.68% to -82.81%.

Compared with `COCCN(C)C[C@@H]1CN(C(=O)c2cccc(C#N)c2)C[C@@H]1CO`, `Cc1cccc(OC2CCN(C(=O)c3ccc4ncsc4c3)CC2)n1` is lower in “Percent Effect” value: -70.73% for the first, -115.6% for the second.

First: COc1cc(Cl)c(NCc2c(C)noc2C)cc1OC
Second: COc1cc(N2CC[C@@H]3O[C@@H](C(=O)NCCN(C)C)C[C@@H]32)ncn1
The “Percent Effect” value of the first is lower: -68.38% for the first, -52.73% for the second.

First: O=C(Nc1cccc2c1CCCC2)c1cccnc1N1CCCNCC1
Second: CC1CN(c2ncccc2C(=O)Nc2cccc3c2CCCC3)CCN1 (centres undefined)
The “Percent Effect” value of the first is higher: 53.52% for the first, 10.16% for the second.

Going from `Cc1cccc(C(=O)Nc2cccc3c2CCCC3)n1` to `Cc1cc(NC(=O)N2CCCC2C(C)(C)O)c2ncccc2c1` (centres undefined), the “Percent Effect” value rises from -261.8% to -22.81%.

First: CCNc1ncc2c(n1)CN(c1ccc(Cl)cc1)C2=O
Second: O=C(C[S+]([O-])Cc1cccc(Cl)c1)NC1CCCC1 (centres undefined)
The “Percent Effect” value of the first is lower: -180.2% for the first, -107.7% for the second.

First: CCOC1COC2(CCN(Cc3cccc(C)n3)CC2)C1.O=C(O)C(F)(F)F (centres undefined)
Second: Cc1cccc(COC2COC3(CCN(Cc4ccoc4)CC3)C2)n1 (centres undefined)
The “Percent Effect” value of the first is lower: -37.49% for the first, -18.84% for the second.

Compared with `CC(C)OCCC(=O)N1CCN(CC(O)c2ccccc2)CC1` (centres undefined), `Cc1cc(NC(=O)NC2CCN(C(C)C)CC2)c2ncccc2c1` is higher in “Percent Effect” value: -51.21% for the first, 79.09% for the second.

Going from `Cn1ncc2c1CCCC2NCc1cccc(OC2CCCC2)c1` (centres undefined) to `Cc1cc(NC(=O)N2CCCC2C(=O)NC2CC2)c2ncccc2c1` (centres undefined), the “Percent Effect” value falls from 2.699% to -118%.

Going from `CCn1nccc1CNC(=O)C1CCCCC1` to `O=C(Cc1cccc(Cl)c1)N[C@@H]1CCNC[C@H]1O`, the “Percent Effect” value rises from -119.3% to -79.06%.

For `O=C(O)c1cn2cc(C(F)(F)F)ccc2n1`, the “Percent Effect” value was -36.42%.
